This is an account of results in PubChem BioAssay.

SMILES strings stand for the structures. Calls of active or inactive are those of the source.

Experiment [1] deals with PRMT1 (protein arginine N-methyltransferase 1). In words: PRMT1 binders on small-molecule microarrays, primary screen, biochemical, small-molecule microarray, 635 nm fluorescence (AID 1088).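 Note: binding of Prmt1 protein to compounds spotted on small-molecule microarray slides.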 The following applies: small-molecule microarray binding, higher = more signal.
Experiment [2] can be described thus: yeast growth modulation, basal conditions, primary screen, YJM789 clinical isolate, OD600, 24 h (AID 1089).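 Note: growth of clinical yeast isolate S. cerevisiae YJM 789 seeded 1000 cells per well; test concentration not given here.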 The following applies: S. cerevisiae YJM789 growth, higher = more signal, called active from +8 up or from −8 down.
Experiment [3] is described as follows: fission yeast growth modulation, primary screen, strain 972, OD600, 24 h, no modulator (AID 1090).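 Note: basal condition with compound alone and no growth modifier present; test concentration not given here.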 As to conditions: S. pombe 972 growth, higher = more signal, called active from +8 up or from −8 down.
A short description of experiment [4]: S. cerevisiae growth modulation with rapamycin, primary screen, strain BY4716, OD600, 96 h (AID 1091). Note: test concentration not given here. The following applies: higher = more signal, called active from +8 up or from −8 down.
For experiment [5], the target named is Torsin-1A-interacting protein 2 (Homo sapiens) (UniProt Q8NFQ8). The experiment can be described thus: LULL1 binders on small-molecule microarray, primary screen, cell lysate, human LULL1 lysate, 635/667 nm fluorescence (AID 1092).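 Note: probe is lysate of COS7 cells overexpressing human LULL1; score merges per-feature 667 nm fluorescence with signal-to-noise.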 As to conditions: hLULL1 lysate binding, 635 nm fluorescence, higher = more signal.
A short description of experiment [6]: E. coli growth modulation, two-sided OD650, primary screen, E. coli filamentation project, strain DRC41, 24 h (AID 1093).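 Note: MC1000 strain lacking acrAB efflux and sulA so SOS filamentation is blocked; test concentration not given here.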 The following applies: OD650, 24 h, higher = more signal, called active from +8 up or from −8 down.
The nature of experiment [7]: small-molecule microarray binders of probe aLefty2, primary screen, biochemical, biotinylated probe, 635/667 nm fluorescence (AID 1094).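 Note: score merges spot fluorescence near 667 nm with spot signal-to-noise ratio.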 The following applies: higher = more signal.
The subject of experiment [8] is Noggin (protein binding on small-molecule microarray). In words: Noggin binders on small-molecule microarray, primary screen, biochemical, 635/667 nm fluorescence (AID 1095).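 Note: score merges 667 nm feature fluorescence with signal to noise over triplicate slides.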 As to conditions: 635 nm fluorescence, higher = more signal.
Experiment [9] concerns the target Neurogenic locus notch homolog protein 3 (Homo sapiens) (UniProt Q9UM47). In words: NOTCH3 binders on small-molecule microarray, primary screen, biochemical, 635/667 nm fluorescence (AID 1096). The following applies: NOTCH3 binding, 635 nm fluorescence, higher = more signal.
Experiment [10] can be described thus: small-molecule microarray binders of probe aEGFR, primary screen, biochemical, biotinylated probe, 635/667 nm fluorescence (AID 1097).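 Note: probe is a biotinylated anti-EGFR antibody binding compounds printed on slides; score combines fluorescence near 667 nm and signal to noise of each spot.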 The following applies: higher = more signal.
Experiment [11] has as its system Plasmodium falciparum Sir2 (PF13_0152, Sir2A). The experiment can be described thus: pfSir2 binders on small-molecule microarrays, primary screen, biochemical, small-molecule microarray, 635 nm fluorescence (AID 1098).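 Note: score merges spot fluorescence intensity with its signal-to-noise ratio.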 The following applies: small-molecule microarray binding, fluorescence 635 nm; higher = more signal.
A short description of experiment [12]: small-molecule microarray binders of probe aDKK1, primary screen, biochemical, biotinylated probe, 635/667 nm fluorescence (AID 1099).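 Note: score merges 667nm spot fluorescence with signal to noise across triplicate slides; reference of the scale not given here.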 As to conditions: higher = more signal.
Experiment [13] can be described thus: small-molecule microarray binders of probe aCHRDL2, primary screen, biochemical, biotinylated probe, 635/667 nm fluorescence (AID 1100). The following applies: higher = more signal.
Experiment [14] in a line: splicing luciferase reporter signal modulators, primary screen, spliceosome inhibition project, cell-based, HEK293, splice +/- reporter (AID 1101).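 Note: HEK293 cells carrying a splicing-competent luciferase reporter gene; test concentration not given here.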 The following applies: luminescence, 24 h, higher = more signal, called active from +8 up or from −8 down. In general terms: A reporter such as luciferase makes a cellular process visible.
For experiment [15], the target named is Fibroblast growth factor 10 (Homo sapiens) (UniProt O15520). In words: FGF10 binders on small-molecule microarrays, primary screen, biochemical, small-molecule microarray, 635 nm fluorescence (AID 1102). As to conditions: FGF10 binding, fluorescence 635 nm, higher = more signal.
For experiment [16], the system named is glycogen synthase kinase-3 (GSK3A per assay name; protocol says GSK3B). The experiment can be described thus: GSK3 binders on small-molecule microarrays, primary screen, biochemical, small-molecule microarray, 635 nm fluorescence, GSK3A (AID 1103). Note: the record names both GSK3A and GSK3B. As to conditions: small-molecule microarray binding, fluorescence 635 nm; higher = more signal.
Experiment [17] addresses Epidermal growth factor receptor (Homo sapiens) (UniProt P00533). The experiment can be described thus: EGFR binders on small-molecule microarrays, primary screen, biochemical, small-molecule microarray, 635 nm fluorescence (AID 1104).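 Note: score merges 667 nm emission intensity with spot signal to noise over triplicate slides.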 The following applies: EGFR binding, higher = more signal.
Experiment [18] deals with Follistatin-related protein 3 (Homo sapiens) (UniProt O95633). In words: FSTL3 binders on small-molecule microarrays, primary screen, biochemical, small-molecule microarray, 635 nm fluorescence (AID 1105).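 Note: score merges emission near 667 nm and signal to noise per printed spot across three slides.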 As to conditions: FSTL3 binding, higher = more signal.
Experiment [19] deals with Dickkopf-related protein 1 (Homo sapiens) (UniProt O94907). The experiment can be described thus: DKK1 binders on small-molecule microarrays, primary screen, biochemical, small-molecule microarray, 635 nm fluorescence scan (AID 1106).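 Note: score merges emission near 667 nm with signal to noise over three replicate slides.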 As to conditions: DKK1 binding, higher = more signal.
The subject of experiment [20] is Inhibin beta A chain (activin A). In words: INHBA (activin A) binders on microarrays, primary screen, biochemical, small-molecule microarray, 635 nm fluorescence scan (AID 1107).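 Note: mouse activin A protein probed at 4.33 µg/mL on printed slides; score merges bound-protein fluorescence near 667 nm with spot signal-to-noise.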 The following applies: small-molecule microarray binding, higher = more signal.

Chain of Fibroblast growth factor 10 (Homo sapiens) (O15520 whole entry, looked up): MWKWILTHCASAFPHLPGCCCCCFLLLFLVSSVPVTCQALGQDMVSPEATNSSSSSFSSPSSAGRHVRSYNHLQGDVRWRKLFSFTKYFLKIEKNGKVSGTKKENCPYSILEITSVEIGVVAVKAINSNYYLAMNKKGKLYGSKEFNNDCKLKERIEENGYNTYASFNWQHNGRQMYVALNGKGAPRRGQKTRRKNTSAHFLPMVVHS
Chain of Follistatin-related protein 3 (Homo sapiens) (O95633 whole entry, looked up): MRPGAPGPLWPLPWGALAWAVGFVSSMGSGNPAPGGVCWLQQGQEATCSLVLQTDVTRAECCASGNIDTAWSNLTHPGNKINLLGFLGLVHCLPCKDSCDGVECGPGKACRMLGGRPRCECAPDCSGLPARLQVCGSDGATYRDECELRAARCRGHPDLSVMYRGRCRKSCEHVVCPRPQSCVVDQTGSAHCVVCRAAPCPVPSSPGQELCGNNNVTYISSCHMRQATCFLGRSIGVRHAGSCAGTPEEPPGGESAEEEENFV
Chain of Torsin-1A-interacting protein 2 (Homo sapiens) (Q8NFQ8 whole entry, looked up): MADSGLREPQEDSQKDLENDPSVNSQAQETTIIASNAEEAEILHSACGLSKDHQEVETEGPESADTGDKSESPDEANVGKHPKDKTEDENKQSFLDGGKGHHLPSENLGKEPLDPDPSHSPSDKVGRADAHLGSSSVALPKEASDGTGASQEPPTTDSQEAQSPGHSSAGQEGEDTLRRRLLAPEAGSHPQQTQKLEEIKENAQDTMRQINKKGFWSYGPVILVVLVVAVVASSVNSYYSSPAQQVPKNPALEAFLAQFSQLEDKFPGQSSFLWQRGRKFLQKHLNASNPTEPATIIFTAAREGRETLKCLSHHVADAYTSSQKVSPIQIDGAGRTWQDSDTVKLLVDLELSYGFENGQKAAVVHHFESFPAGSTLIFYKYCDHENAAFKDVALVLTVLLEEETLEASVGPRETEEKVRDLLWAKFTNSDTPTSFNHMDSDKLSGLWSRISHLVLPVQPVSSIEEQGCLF
Chain of Neurogenic locus notch homolog protein 3 (Homo sapiens) (Q9UM47 whole entry, looked up): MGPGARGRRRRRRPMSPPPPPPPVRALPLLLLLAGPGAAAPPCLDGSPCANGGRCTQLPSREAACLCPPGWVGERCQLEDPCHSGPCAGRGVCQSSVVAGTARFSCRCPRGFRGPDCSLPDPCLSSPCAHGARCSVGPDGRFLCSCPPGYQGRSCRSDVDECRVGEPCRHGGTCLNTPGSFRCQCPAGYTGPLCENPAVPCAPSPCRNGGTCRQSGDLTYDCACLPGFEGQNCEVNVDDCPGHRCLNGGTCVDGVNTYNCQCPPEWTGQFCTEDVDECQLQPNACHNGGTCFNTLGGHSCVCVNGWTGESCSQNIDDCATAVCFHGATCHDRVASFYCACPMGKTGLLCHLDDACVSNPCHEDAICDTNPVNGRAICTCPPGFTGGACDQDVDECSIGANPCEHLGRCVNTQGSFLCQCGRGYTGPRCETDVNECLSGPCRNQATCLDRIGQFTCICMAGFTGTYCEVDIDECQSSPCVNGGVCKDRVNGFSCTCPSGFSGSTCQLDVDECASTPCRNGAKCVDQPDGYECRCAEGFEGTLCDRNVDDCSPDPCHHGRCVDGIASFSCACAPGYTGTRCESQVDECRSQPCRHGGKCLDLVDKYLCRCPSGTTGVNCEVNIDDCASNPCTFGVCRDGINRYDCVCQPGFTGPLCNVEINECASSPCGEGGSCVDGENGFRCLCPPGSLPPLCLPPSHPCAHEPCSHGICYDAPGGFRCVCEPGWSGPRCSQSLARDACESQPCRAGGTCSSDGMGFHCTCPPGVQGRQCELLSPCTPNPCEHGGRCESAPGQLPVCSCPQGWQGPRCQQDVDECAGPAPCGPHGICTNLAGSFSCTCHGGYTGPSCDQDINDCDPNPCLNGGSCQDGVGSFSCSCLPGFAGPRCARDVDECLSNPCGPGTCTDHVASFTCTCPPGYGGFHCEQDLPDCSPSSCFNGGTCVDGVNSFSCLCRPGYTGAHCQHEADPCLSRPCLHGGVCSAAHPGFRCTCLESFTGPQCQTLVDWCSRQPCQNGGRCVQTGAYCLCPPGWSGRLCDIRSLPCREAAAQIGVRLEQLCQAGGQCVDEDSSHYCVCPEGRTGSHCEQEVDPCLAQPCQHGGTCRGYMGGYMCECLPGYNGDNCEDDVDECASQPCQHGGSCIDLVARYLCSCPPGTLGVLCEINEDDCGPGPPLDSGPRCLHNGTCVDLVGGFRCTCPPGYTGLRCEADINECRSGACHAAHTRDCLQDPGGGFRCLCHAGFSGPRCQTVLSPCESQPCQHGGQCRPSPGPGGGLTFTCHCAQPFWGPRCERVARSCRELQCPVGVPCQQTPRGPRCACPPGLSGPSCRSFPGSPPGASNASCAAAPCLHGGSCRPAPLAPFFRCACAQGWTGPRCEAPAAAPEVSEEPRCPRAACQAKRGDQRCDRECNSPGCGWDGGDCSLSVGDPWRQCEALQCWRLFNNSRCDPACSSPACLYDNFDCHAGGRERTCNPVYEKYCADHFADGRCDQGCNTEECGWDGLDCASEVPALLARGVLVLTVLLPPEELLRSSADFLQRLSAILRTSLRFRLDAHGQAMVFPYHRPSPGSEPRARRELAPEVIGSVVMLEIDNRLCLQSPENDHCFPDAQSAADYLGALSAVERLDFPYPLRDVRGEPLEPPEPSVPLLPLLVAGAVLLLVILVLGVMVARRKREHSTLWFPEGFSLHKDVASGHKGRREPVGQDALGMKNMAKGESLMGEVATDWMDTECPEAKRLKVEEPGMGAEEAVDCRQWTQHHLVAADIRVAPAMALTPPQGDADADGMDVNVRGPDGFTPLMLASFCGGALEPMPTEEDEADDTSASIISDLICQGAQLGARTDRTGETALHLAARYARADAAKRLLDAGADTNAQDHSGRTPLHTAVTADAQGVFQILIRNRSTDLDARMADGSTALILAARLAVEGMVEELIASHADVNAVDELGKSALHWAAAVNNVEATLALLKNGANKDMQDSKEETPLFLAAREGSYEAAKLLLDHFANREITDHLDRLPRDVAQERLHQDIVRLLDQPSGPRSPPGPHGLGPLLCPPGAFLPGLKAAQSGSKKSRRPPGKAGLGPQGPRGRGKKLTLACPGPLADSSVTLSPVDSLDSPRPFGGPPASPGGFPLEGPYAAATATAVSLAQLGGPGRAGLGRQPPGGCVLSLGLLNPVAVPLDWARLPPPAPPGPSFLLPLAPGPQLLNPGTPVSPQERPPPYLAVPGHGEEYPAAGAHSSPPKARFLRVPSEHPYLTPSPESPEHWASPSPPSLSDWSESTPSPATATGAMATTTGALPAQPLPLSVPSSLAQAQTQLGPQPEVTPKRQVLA
Chain of Epidermal growth factor receptor (Homo sapiens) (P00533 whole entry, looked up): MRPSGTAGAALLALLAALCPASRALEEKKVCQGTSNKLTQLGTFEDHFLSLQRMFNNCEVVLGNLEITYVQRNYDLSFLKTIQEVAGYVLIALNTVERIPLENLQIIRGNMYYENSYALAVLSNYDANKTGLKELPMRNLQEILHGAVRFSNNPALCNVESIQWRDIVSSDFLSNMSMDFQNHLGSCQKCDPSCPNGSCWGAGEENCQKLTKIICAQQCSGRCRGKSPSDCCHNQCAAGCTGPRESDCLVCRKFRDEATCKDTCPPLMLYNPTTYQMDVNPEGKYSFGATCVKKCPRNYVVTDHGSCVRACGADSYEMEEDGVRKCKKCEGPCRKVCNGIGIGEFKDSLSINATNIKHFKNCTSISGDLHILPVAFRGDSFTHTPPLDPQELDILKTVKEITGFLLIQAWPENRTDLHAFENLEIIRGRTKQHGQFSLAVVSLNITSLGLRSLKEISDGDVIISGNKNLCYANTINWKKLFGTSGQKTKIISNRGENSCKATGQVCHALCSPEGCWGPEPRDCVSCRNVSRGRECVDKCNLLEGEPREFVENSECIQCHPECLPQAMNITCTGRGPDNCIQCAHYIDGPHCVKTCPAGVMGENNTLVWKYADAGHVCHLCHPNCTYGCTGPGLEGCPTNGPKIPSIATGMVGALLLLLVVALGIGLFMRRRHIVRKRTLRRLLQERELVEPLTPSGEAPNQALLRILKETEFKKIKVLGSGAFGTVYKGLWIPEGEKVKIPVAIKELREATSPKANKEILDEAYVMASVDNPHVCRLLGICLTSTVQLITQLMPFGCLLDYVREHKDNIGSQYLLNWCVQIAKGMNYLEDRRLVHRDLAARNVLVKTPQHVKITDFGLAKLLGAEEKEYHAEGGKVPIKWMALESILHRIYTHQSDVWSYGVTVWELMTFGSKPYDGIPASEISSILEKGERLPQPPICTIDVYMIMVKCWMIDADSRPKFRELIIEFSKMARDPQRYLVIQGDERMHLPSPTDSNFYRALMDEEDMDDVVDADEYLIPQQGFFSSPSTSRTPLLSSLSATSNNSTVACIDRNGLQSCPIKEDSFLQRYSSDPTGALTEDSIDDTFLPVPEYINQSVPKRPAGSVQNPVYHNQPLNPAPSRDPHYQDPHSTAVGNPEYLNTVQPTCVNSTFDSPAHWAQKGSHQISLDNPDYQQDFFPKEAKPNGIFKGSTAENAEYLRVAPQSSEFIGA
Chain of Dickkopf-related protein 1 (Homo sapiens) (O94907 whole entry, looked up): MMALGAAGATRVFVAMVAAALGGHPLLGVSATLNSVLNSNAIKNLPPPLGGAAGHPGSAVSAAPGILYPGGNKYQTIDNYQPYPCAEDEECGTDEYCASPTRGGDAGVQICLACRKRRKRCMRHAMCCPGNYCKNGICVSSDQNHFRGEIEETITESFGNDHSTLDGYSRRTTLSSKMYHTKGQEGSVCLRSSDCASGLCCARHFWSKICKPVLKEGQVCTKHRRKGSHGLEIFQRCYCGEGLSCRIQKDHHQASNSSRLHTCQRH

As for `CC(CCN1CCCc2nc(C)c(C)cc21)=NOC(C)CN1CCCCc2nc(C)c(C)cc21` (stereo not given), the composite z-score in experiment [1] was 1.49; in [5], 1.22; in [7], 0.0012; in [8], 0.923; in experiment [9], 1.08; in experiment [10], 0.406. The composite z-score is 1.16 in [11]; 0.0616 in experiment [12]; -0.271 in experiment [13]; 1.14 in experiment [15]; 1.28 in [16]; 1.2 in experiment [17]. Also, the composite z-score in experiment [18] is 1.42; in experiment [19], 1.18; in experiment [20] it was 1.43. The z-score was -0.415 (inactive) in experiment [2]; 0.435 (inactive) in [3]; 0.837 (inactive) in experiment [4]; 0.597 (inactive) in [6]; 0.322 (inactive) in experiment [14].

Regarding `C#CCCCON=C1C[C@@H](O)[C@@H](O)[C@@H]2[C@@H]3C(=O)N(c4ccc(F)cc4F)C(=O)[C@@H]3CC[C@@H]12`, the composite z-score is 0.108 in experiment [1]; -0.261 in [5]; -0.124 in experiment [7]; 0.561 in [8]; 0.0521 in [9]; -0.112 in experiment [10]. In addition, the composite z-score in experiment [11] was 0.191; in [12], -0.19; in experiment [13], -0.71; in experiment [15], -0.0402; in experiment [16], 0.225; in [17] it was 0.259. The results for the composite z-score in experiment [18], in experiment [19] and in [20] were 0.218, 0.302 and -0.263, respectively. Besides, the z-score in experiment [2] is -0.326 (inactive); in [3] it was -0.117 (inactive); in [4], -1.3 (inactive); in experiment [6], 0.336 (inactive); in experiment [14] it was 0.0714 (inactive).

Turning to `CO[C@@H]1COC(=O)[C@@H](C)COC(=O)[C@@H](C)NC(=O)CC=C[C@@H]1C`, the composite z-score in experiment [1] was 1.55; in experiment [5] it was -0.963; in experiment [7] it was -0.154; in [8], 1.6; in [9] it was -0.0403; in experiment [10], -0.0041. The composite z-score was 0.155 in experiment [11]; -0.351 in experiment [12]; -1.08 in experiment [13]; 1.22 in [15]; 0.571 in experiment [16]; 0.318 in [17]. Further, the composite z-score in [18] was 1.33; in experiment [19], 1.73; in experiment [20], 0.675. Further, the z-score in experiment [2] is -2.2 (inactive); in experiment [3] it was -1.61 (inactive); in experiment [4] it was -2.47 (inactive); in [6], -0.801 (inactive); in [14], -2.29 (inactive).

Regarding `CCCNC(=O)OC[C@H]1O[C@H](CCON=C(C)CCN2CCc3nc(CC)c(CC)cc3C2)C=C[C@@H]1Oc1ccc(OC)cc1`, the composite z-score in experiment [1] was 0.285; in [5], 0.73; in [7] it was -0.0539; in experiment [8], 0.559; in experiment [9], -0.286; in experiment [10], -0.0381. The composite z-score was 0.865 in experiment [11]; -0.231 in experiment [12]; -0.163 in [13]; -0.423 in experiment [15]; -0.687 in experiment [16]; 0.159 in [17]. Further, the figures for the composite z-score in experiment [18], in [19] and in [20] were 0.125, 0.192 and 0.886, respectively. Besides, the z-score in experiment [2] is -0.348 (inactive); in experiment [3] it was -2.36 (inactive); in experiment [4] it was 0.156 (inactive); in experiment [6] it was 0.004 (inactive); in [14], -1.02 (inactive).

Consider `O=C1OCCC=C1C(O)CCc1ccccc1` (stereo not given), for which the composite z-score in experiment [1] is -1.06; in experiment [5], -0.119; in experiment [7], -0.0324; in experiment [8] it was 0.433; in experiment [9], 0.67; in experiment [10], 0.0009. The composite z-score in experiment [11] is 0.11; in experiment [12], -0.344; in experiment [13], -0.293; in experiment [15] it was 0.248; in experiment [16], 0.216; in experiment [17], 0.386. Also, the figures for the composite z-score in experiment [18], in [19] and in [20] were 0.527, 0.586 and 0.62, respectively. Also, the z-score in experiment [2] was -0.857 (inactive); in experiment [3], -0.113 (inactive); in experiment [4], -0.665 (inactive); in [6], 0.353 (inactive); in experiment [14], -0.278 (inactive).
